PubChem BioAssay
Where “and” joins values, the source holds several entries; their conditions need not be identical. Equal values may be shown once. Calls of active or inactive are those of the source.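 How the source made its calls, unless noted: active means thallium flux through the channel raised or lowered by more than 3 SD from vehicle-only wells, actives on both sides; inactive means the rest.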

What was measured:
[1] = liver-stage malaria parasite growth inhibition, primary screen, cell-based, HepG2, luciferase luminescence, HepG2 viability (AID 624349; in the data active means parasite load remaining mostly below about 12%, no sharp cut-off; inactive means mostly above about 10%;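 further: 100% = mean of DMSO negative control wells on the same plate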); settings: P. berghei liver stage in HepG2, luciferase luminescence, concentration not given here; parasite load remaining: stronger effect = lower value; viability: measured here: HepG2 viability without parasites
[2] = Cy5 fluorescence interference with SSB-bound oligo, artefact control for HCV NS3 helicase inhibitor project, biochemical, NIH Clinical Collection, E. coli SSB (AID 743268; call rule not given here)
[3] = system: Hepatitis C virus NS3 helicase; experiment: HCV NS3 helicase inhibitors, primary screen, biochemical, fluorescence polarization, NIH Clinical Collection (AID 743270; call rule not given here); settings: NS3 helicase binding to Cy5-dT15 DNA, stronger effect = higher value, concentration not given here
[4] = molecular target: Single-stranded DNA-binding protein (Escherichia coli (strain K12)) (UniProt P0AGE0); experiment: E. coli SSB displacement from DNA, counter-screen for HCV NS3 helicase inhibitor project, biochemical, fluorescence polarization, NIH Clinical Collection (AID 743271; in the data active means inhibition above about 28%); settings: stronger effect = higher value, concentration not given here
[5] = fluorescence interference in NS3h assay format, artefact control for HCV NS3 helicase inhibitor project, biochemical, NIH Clinical Collection (AID 743272; call rule not given here;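 further: HCV NS3 helicase with a Cy5 labelled single stranded DNA probe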); settings: fluorescence interference counterscreen, stronger effect = lower value
[6] = molecular target: 6-phosphogluconate dehydrogenase, decarboxylating (Homo sapiens) (UniProt P52209); experiment: 6PGD enzyme inhibitors, primary screen, biochemical, human, recombinant enzyme, NADPH absorbance (AID 1159550;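 active means at least 20% inhibition of 6-phosphogluconate dehydrogenase activity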); settings: recombinant 6PGD, NADPH absorbance 341 nm; at 10 µM; stronger effect = higher value
Chain of 6-phosphogluconate dehydrogenase, decarboxylating (Homo sapiens) (P52209 whole entry, looked up): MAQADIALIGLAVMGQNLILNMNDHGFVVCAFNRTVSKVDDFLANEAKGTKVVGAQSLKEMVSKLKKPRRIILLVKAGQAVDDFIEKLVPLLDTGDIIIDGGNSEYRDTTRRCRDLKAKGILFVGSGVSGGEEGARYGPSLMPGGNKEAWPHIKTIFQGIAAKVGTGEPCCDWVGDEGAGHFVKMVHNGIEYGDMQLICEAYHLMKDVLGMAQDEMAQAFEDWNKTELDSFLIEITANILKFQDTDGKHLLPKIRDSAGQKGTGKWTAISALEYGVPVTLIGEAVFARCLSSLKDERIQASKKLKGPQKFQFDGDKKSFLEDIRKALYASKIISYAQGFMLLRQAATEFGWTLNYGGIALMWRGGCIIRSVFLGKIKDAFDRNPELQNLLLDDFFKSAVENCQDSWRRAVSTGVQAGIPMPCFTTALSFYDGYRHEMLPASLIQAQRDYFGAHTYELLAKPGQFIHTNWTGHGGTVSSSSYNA

[7] = sensitizers of A549 cells to miR-34 induction, primary screen, imaging, A549 dox-inducible miR-34, nuclei and caspase counts (AID 1347080;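 active means compounds whose cell count with miR-34 switched on is under 0.7 times the count with it off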); settings: A549 miR-34 inducible, Hoechst nuclei count, 48 h
[8] = survival rescue of mitochondrial mutant cells in low glucose, primary screen, MELAS cybrids, Rieske KO mouse fibroblasts, CellTiter-Glo (AID 1508586;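 active means mean z-score across replicates of 1.96 or higher in either the MELAS or the Rieske mutant cell line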;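 further: z relative to plate mean and SD of compound and empty wells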)
[9] = molecular target: NAD(+) hydrolase SARM1 (Homo sapiens) (UniProt Q6SZW1); experiment: SARM1 TIR NADase inhibitors, cell lysate, NAD-Glo luminescence (AID 1508614;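 active means compound whose remaining NAD level is above about 45 nM, limit read from the data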); settings: SAM-TIR HEK293T lysate NADase, at 1 µM, stronger effect = higher value
Chain of NAD(+) hydrolase SARM1 (Homo sapiens) (Q6SZW1 whole entry, looked up, the tested form may be a part): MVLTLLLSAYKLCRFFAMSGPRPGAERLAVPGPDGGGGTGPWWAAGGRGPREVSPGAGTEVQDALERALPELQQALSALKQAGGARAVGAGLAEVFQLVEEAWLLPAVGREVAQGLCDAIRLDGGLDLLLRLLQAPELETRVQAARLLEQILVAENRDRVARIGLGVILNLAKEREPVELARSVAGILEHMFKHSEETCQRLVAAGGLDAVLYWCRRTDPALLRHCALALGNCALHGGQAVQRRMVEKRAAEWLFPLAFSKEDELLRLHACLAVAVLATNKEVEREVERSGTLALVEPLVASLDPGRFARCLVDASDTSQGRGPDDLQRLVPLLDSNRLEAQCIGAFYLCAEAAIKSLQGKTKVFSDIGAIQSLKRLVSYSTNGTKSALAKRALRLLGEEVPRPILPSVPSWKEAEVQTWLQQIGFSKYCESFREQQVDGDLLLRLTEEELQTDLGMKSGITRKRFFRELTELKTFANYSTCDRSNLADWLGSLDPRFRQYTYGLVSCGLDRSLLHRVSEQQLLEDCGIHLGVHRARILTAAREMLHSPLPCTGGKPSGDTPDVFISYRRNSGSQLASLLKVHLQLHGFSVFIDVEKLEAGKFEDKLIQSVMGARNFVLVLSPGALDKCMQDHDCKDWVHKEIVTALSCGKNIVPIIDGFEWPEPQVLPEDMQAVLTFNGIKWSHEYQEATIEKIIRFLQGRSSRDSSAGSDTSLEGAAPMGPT

[10] = molecular target: Mitogen-activated protein kinase 7 (Homo sapiens) (UniProt Q13164); experiment: ERK5 transactivation activators in reporter cells, primary screen, cell-based, HTS (AID 1508626;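 active means luciferase signal above three times the same-plate solvent-only control wells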;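 further: luciferase driven by Gal4-ERK5 fusion binding five Gal4 sites before minimal TATA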); settings: HeLa Gal4-ERK5 transactivation, 18 h, at 5 µM, stronger effect = higher value
Chain of Mitogen-activated protein kinase 7 (Homo sapiens) (Q13164 whole entry, looked up, the tested form may be a part): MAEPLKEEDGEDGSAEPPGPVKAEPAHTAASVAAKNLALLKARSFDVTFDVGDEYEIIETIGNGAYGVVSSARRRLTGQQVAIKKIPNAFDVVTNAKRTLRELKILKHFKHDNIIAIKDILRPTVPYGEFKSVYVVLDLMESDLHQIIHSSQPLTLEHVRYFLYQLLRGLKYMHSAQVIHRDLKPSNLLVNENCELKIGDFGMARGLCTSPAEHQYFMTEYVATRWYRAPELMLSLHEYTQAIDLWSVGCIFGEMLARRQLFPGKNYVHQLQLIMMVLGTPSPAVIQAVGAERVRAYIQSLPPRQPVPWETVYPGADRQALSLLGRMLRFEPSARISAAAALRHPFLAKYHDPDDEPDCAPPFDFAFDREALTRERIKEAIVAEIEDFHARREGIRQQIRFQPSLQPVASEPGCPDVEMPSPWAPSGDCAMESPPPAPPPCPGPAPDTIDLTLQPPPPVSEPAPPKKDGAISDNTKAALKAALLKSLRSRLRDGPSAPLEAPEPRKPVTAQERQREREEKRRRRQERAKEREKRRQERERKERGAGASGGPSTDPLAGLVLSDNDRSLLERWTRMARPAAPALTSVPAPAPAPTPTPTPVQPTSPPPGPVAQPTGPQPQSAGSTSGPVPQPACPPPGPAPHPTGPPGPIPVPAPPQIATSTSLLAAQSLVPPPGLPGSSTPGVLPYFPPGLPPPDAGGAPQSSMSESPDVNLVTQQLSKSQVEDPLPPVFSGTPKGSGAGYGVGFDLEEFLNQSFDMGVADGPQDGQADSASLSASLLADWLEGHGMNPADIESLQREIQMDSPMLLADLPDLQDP

[11] = viability rescue of complex I mutant cybrids, primary screen, cell-based, galactose medium, ATP luminescence (AID 1645843;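 active means z-score of at least 1.8 in each of two replicates, scored against plate mean and spread of sample wells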;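 further: positive z means more ATP and so rescue of galactose-driven cybrid death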); settings: complex I mutant cybrid cells, 72 h, stronger effect = higher value
F380Y = experiment: modulators of BK channel variants, profiling panel, selectivity assay, cell-based, U2OS BacMam, thallium flux, beta subunits (AID 1259406); settings: at 30 µM;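 further: initial slope of Thallos dye fluorescence rise after thallium is added; log ratio against the mean of 0.3% DMSO vehicle wells on the same plate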
F380Y/beta2Delta = experiment: as above; settings: at 30 µM
[12] = molecular target: Calcium-activated potassium channel subunit alpha-1 (Homo sapiens) + Leucine-rich repeat-containing protein 26 (Homo sapiens) (UniProt Q12791+Q2I0M4); experiment: as above; settings: F380Y/Slo1WT/gamma1, at 30 µM
Chain of Calcium-activated potassium channel subunit alpha-1 (Homo sapiens) + Leucine-rich repeat-containing protein 26 (Homo sapiens) (Q2I0M4 whole entry, looked up, one chain of several): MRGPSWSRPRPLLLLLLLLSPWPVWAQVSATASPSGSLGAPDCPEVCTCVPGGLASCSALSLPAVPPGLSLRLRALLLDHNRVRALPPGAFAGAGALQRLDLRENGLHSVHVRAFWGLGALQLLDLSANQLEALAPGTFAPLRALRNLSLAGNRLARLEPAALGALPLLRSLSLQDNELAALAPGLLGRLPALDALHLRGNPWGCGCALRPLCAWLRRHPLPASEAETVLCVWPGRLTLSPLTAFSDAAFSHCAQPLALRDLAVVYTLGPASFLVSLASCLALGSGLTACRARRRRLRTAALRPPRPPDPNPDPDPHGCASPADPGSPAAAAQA

R275C = experiment: as above; settings: at 30 µM
R275C/beta1 = experiment: as above; settings: at 30 µM
R275C/beta2Delta = experiment: as above; settings: at 30 µM
[13] = modulation of C. elegans fzo-1 (AID 1259413; call rule not given here;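 further: fzo-1 mutant C. elegans worms in liquid wells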); settings: C. elegans fzo-1 modulator screen, mean read-out; stronger effect = higher value
[14] = differential killing of epithelial or mesenchymal cells, primary screen, imaging, PC-3E GFP, TEM4-18 mCherry, co-culture (AID 1345086;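 active means compounds killing one labelled cell type while sparing the other, by normalised counts and ratio limits, not self-fluorescent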;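 further: cells exposed to compound for 72 h before imaging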;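 on red/green cell ratio (normalised): normalised mesenchymal count divided by normalised epithelial count so high means epithelial killing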); settings: imaging cell counts, at 1 µM
[15] = stronger effect = lower value, cell number ratio, induced over uninduced
[16] = measured here: relative caspase fold change +Dox/-Dox
[17] = measured here: total cells with miR-34 induction, stronger effect = lower value
[18] = measured here: total cells without miR-34 induction
[19] = MELAS cybrid survival, CellTiter-Glo 48 h, stronger effect = higher value
[20] = Rieske KO mouse fibroblast survival, CellTiter-Glo 72 h

CCC(=O)OCC(=O)[C@@]1(OC(=O)CC)[C@@H](C)C[C@H]2[C@@H]3CCC4=CC(=O)C=C[C@]4(C)[C@@]3(Cl)[C@@H](O)C[C@@]21C
1.23: z-score [8, 20]
active: log fold change Tl+ flux (F380Y) -0.163 | log fold change Tl+ flux (R275C) -0.105
1.6 and 1.23: fold change [7, 16]
6840 and 6120: cell count [7, 17]
126% and 93.5%: viability [1]
7490 and 7730: cell count [7, 18]
inactive: parasite load remaining [1] 87.4% and 97.8% | fluorescence ratio [2] 1.01 | inhibition [3] 0.45% | inhibition [4] 2.57% | fluorescence ratio [5] 0.96 | inhibition [6] -4.35% | fold change [7, 15] 0.914 and 0.792 | z-score [8, 19] 0.616 | remaining NAD [9] 10 nM | luciferase signal [10] 188 AU | z-score [11] -1.24 | log fold change Tl+ flux (F380Y/beta2Delta) -0.0617 | log fold change Tl+ flux [12] 0.021 | log fold change Tl+ flux (R275C/beta1) 0.0418 | log fold change Tl+ flux (R275C/beta2Delta) 0.0132

CNCCC=C1c2ccccc2CCc2ccccc21
1.12: normalised cell number ([14]; measured here: epithelial PC-3E GFP cell survival)
1.26: normalised cell number ([14]; measured here: mesenchymal TEM4-18 mCherry cell survival)
-0.307: z-score [8, 20]
inactive: fluorescence ratio [2] 1.02 | inhibition [3] -5.91% | inhibition [4] -4.29% | fluorescence ratio [5] 0.99 | inhibition [6] -10.4% | mean signal [13] 233 | red/green cell ratio (normalised) ([14]; actives lie on both sides, counts scaled to control wells, 1 = unselective) 1.12 | z-score [8, 19] -0.337 | remaining NAD [9] 10 nM | luciferase signal [10] 120 AU | z-score [11] -1.28 and -1.35 | log fold change Tl+ flux [12] 0.00764 | log fold change Tl+ flux (R275C) 0.0226
active: log fold change Tl+ flux (F380Y) 0.169 | log fold change Tl+ flux (F380Y/beta2Delta) 0.217 | log fold change Tl+ flux (R275C/beta1) 0.165 | log fold change Tl+ flux (R275C/beta2Delta) 0.126

CC(=O)O[C@]1(C(C)=O)CC[C@H]2[C@@H]3C[C@H](C)C4=CC(=O)CC[C@]4(C)[C@H]3CC[C@@]21C
77.3%: viability [1]
inactive: parasite load remaining [1] 22.6% | fluorescence ratio [2] 0.99 | inhibition [3] -0.45% | inhibition [4] -0.48% | fluorescence ratio [5] 0.97 | inhibition [6] 2.85% | mean signal [13] 251 | fold change [7, 15] 0.928 | remaining NAD [9] 10 nM | luciferase signal [10] 68 AU | z-score [11] -1.19 | log fold change Tl+ flux (F380Y) -0.0294 | log fold change Tl+ flux (F380Y/beta2Delta) -0.0667 | log fold change Tl+ flux [12] -0.0359 | log fold change Tl+ flux (R275C) -0.0267 | log fold change Tl+ flux (R275C/beta1) 0.0157 | log fold change Tl+ flux (R275C/beta2Delta) 0.0115
1.75: fold change [7, 16]
7550: cell count [7, 17]
8130: cell count [7, 18]

C#C[C@]1(OC(C)=O)CC[C@H]2[C@@H]3CCC4=CC(=O)CC[C@@H]4[C@H]3CC[C@@]21C
9170: cell count [7, 17]
1.09: fold change [7, 16]
inactive: parasite load remaining [1] 26.4% | fluorescence ratio [2] 1.05 | inhibition [3] -3.18% | inhibition [4] 7.15% | fluorescence ratio [5] 0.89 | inhibition [6] -1.74% | fold change [7, 15] 0.989 | remaining NAD [9] 24 nM | luciferase signal [10] 28 AU | z-score [11] -1.36 | log fold change Tl+ flux (F380Y) -0.0982 | log fold change Tl+ flux (F380Y/beta2Delta) -0.0589 | log fold change Tl+ flux [12] -0.0258 | log fold change Tl+ flux (R275C) -0.00546 | log fold change Tl+ flux (R275C/beta1) 0.0232 | log fold change Tl+ flux (R275C/beta2Delta) 0.0192
9280: cell count [7, 18]
96.7%: viability [1]

OC[C@H]1O[C@@H](Oc2cc(O)cc(/C=C/c3ccc(O)cc3)c2)[C@H](O)[C@@H](O)[C@@H]1O
inactive: parasite load remaining [1] 100% | fluorescence ratio [2] 1 | inhibition [3] 3.56% | inhibition [4] 10.7% | fluorescence ratio [5] 0.98 | inhibition [6] 15% | mean signal [13] 254 | log fold change Tl+ flux (F380Y) 0.0295 | log fold change Tl+ flux (F380Y/beta2Delta) -0.0576 | log fold change Tl+ flux [12] -0.0684 | log fold change Tl+ flux (R275C) -0.101 | log fold change Tl+ flux (R275C/beta1) -0.0629 | log fold change Tl+ flux (R275C/beta2Delta) -0.0169
78.3%: viability [1]

CCCCC(=O)O[C@H]1CC[C@H]2[C@@H]3CCc4cc(O)ccc4[C@H]3CC[C@]12C
2.83: fold change [7, 16]
-0.171: z-score [8, 20]
6120: cell count [7, 17]
6090: cell count [7, 18]
98.1%: viability [1]
inactive: parasite load remaining [1] 36.5% | fluorescence ratio [2] 1.02 | inhibition [3] 3.18% | inhibition [4] 4.1% | fluorescence ratio [5] 0.91 | inhibition [6] 6.29% | fold change [7, 15] 1 | z-score [8, 19] -1.02 | remaining NAD [9] 10 nM | luciferase signal [10] 84 AU | z-score [11] -1.51 | log fold change Tl+ flux (F380Y) 0.0324 | log fold change Tl+ flux (F380Y/beta2Delta) 0.0462 | log fold change Tl+ flux [12] 0.00253 | log fold change Tl+ flux (R275C) 0.0329 | log fold change Tl+ flux (R275C/beta1) 0.0221 | log fold change Tl+ flux (R275C/beta2Delta) -0.00327
